The source of these data is PubChem BioAssay (NCATS).

Results filed as inconclusive are left out. A call without a number means that no potency is given here. A number with no mark means an inactive call. The source made the active and inactive calls. Calls come from the whole dose curve; as a rule, active = well fitted curve in the direction sought with a large enough effect in the signal ratio, with a control signal flat (not every such curve was filed as active); inconclusive = small, poorly fitted or top-dose-only effect, or effect the other way, or a change in a side signal; inactive = no such curve, though single readings can be large or run the other way; the % refers to the signal ratio.

Chain of Estrogen receptor (Homo sapiens) (P03372 whole entry, looked up): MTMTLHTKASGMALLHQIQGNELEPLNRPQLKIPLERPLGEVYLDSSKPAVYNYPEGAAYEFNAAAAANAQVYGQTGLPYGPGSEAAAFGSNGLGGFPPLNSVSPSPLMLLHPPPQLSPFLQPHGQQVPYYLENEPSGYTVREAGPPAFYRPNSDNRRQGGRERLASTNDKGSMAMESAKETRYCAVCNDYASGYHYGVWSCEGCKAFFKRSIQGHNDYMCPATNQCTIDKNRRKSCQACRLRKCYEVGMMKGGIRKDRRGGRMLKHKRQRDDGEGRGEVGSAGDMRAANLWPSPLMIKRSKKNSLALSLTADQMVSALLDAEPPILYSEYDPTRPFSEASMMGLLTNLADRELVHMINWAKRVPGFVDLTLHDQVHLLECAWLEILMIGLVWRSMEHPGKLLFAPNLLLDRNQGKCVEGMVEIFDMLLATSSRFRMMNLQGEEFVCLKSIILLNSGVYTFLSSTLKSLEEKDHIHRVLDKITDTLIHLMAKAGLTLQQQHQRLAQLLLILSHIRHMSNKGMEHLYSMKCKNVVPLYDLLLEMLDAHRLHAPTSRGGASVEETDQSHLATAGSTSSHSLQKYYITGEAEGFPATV

The assay concerns the target Estrogen receptor (Homo sapiens) (UniProt P03372). Nature of the assay: qHTS assay for small molecule antagonists of estrogen receptor alpha signaling (AID 588513). As to conditions: ER-alpha-UAS-bla HEK293, beta-lactamase ratio, antagonist mode; series mostly up to 76.9 µM; activity, negative = inhibition: at the top concentration. From the text: NIH Chemical Genomics Center [NCGC]
U.S. Environmental Protection Agency [EPA]
National Institutes of Environmental Health Sciences [NIEHS]
National Toxicology Program [NTP]
Estrogen receptor alpha (ER-alpha) is an important member of nuclear hormone receptors. ER-alpha plays important role in breast cancer as well as in other women's health issues. The majority of breast cancers is estrogen receptor (ER) positive and depends on estrogen for growth. There is also growing concern for some of environmental chemicals which may contribute the increasing the incidence of breast cancer. Therefore, it is important to understand the effect of environmental chemicals in ER-alpha signaling pathway.
NCGC Assay Protocol Summary
Using a beta-lactamase reporter-gene under control of the ER response element, a cell-based assay [ER-alpha-UAS-bla GripTiteTM cell-Based Assay from Invitrogen] was used to measure ER-alpha signaling pathway in antagonist mode. ER-alpha-UAS-bla-GripTite HEK 293 cells were used with assay medium containing 2% charcoal/dextran treated FBS, 0.1 mM NEAA and 1 mM sodium pyruvate. Cells were cultured in this assay medium overnight in the flasks before the assay. The assay was performed in clear bottom black Greiner 1536-well plates. 17-beta-estradiol was used as a positive control in the screen. Library compounds were measured for their ability to inhibit the reporter gene activity. Compounds were screened in a titration series in 1536-well format. […] Data was normalized relative to 17-beta-estradiol control (0.5nM, 100%), and DMSO only wells (basal, 0%). Concentration-response titration points for each compound were fitted to the Hill equation yielding concentrations of half-maximal inhibition (IC50) and maximal response (efficacy) values.
qHTS protocol for ER-alpha beta-lactamase assay in antagonist mode
[Step] [Parameter] [Value] [Description]
1. Reagent; 5 uL; 5000 cells/well
2. Incubation; 37 C for 4 hrs
- Dose response, Start 38uM, 1:2 dilutions with duplicates
- Two columns with 38 and 19uM (final) concentration.
5. Agonist (Stimulator); 1uL; 17-beta-estradiol at 0.5nM (final) concentration
6. Incubation; 37 C for 18 hrs
7. Detection reagent; 1 uL of CCF4-dye
8. Incubation; RT for 2 hrs
9. Detection; Fluorescence; Envision plate reader or Acumen plate reader
For orientation: Quantitative high-throughput screening tests each substance at several concentrations.
For `Cc1c(N=C=O)cccc1N=C=O`, the “activity, negative = inhibition” value is 6.35%.

On to `O=C1CCc2ccccc2O1`, for which the “activity, negative = inhibition” value was 3.46%.

Consider `O=C(O)c1ccccc1C(c1ccc(O)cc1)c1ccc(O)cc1`, for which the Potency entry is “inactive”.

On to `C=Cc1ccccc1Cl`, for which the “activity, negative = inhibition” value is 1.05%.

As to `CCO`, the “activity, negative = inhibition” value is 13.8%.

As to `Cc1ccc([N+](=O)[O-])cc1N`, the Potency entry is “inactive”.

As for `Cc1ccc([N+](=O)[O-])c(C)c1`, the Potency entry is “inactive”.

As to `C=CC(C)(CCC=C(C)C)OC(C)=O` (stereo not given), the “activity, negative = inhibition” value was -2.35%.

`C=CCOC(=O)c1ccccc1C(=O)OCC=C`: the Potency result is “inactive”.

Turning to `C=CC(=C)CCC=C(C)C`, the “activity, negative = inhibition” value was 5.12%.

As for `CCCCCCCCCCCCCCC1CO1` (stereo not given), the Potency result was “inactive”.

As for `CC1=CC(C)(C)Nc2ccccc21`, the Potency result is “inactive”.

Take `COCC(=O)O`: the Potency result is “inactive”.

`COC(=O)c1ccc(C)cc1`: the Potency result was “inactive”.

Consider `O=C(O)c1ccccc1`, for which the “activity, negative = inhibition” value was 8.03%.

`CCCCCCCCCCCCCC(=O)O`: the “activity, negative = inhibition” value is -19.9%.

Consider `Nc1ccc(S(=O)(=O)O)cc1`, for which the “activity, negative = inhibition” value is -9.45%.

Regarding `Clc1cc(Cl)c(Cl)c(Cl)c1Cl`, the Potency result was “inactive”.

For `O=[N+]([O-])c1cccc(Cl)c1Cl`, the Potency entry is “inactive”.

With `CC1=C2[C@H](/C=C(\C)C(=O)O)CC[C@@H](C)[C@H]2CC1`, the “activity, negative = inhibition” value was -51.3%.

On to `COc1ccc2nc(N)sc2c1`, for which the Potency entry was “inactive”.

With `ClCCCl`, the Potency result is “inactive”.

As to `O=C1c2ccccc2C(=O)C1c1ccc2ccccc2n1`, the “activity, negative = inhibition” value is 10.9% [at 36 µM].

As to `O=C(O)CC(C(=O)O)C(CC(=O)O)C(=O)O` (stereo not given), the Potency result was “inactive”.

As to `Cc1ccccc1C`, the Potency result was “inactive”.

Take `Nc1ccc(Cl)cc1Cl`: the Potency entry was “inactive”.

Consider `CCCN(CCC)C(=O)SCC`, for which the “activity, negative = inhibition” value is 6.47%.

Take `c1ccc2c(c1)c1cccc3ccc4cccc2c4c31`: the Potency result is “inactive”.

As to `c1ccc2c(c1)[nH]c1ccccc12`, the Potency entry is “inactive”.

As for `COC(=O)c1ccc(C=O)cc1`, the Potency entry is “inactive”.

Consider `CCC(O)OC(O)CC` (stereo not given), for which the Potency result was “inactive”.

As for `CC(=O)OC/C=C(\C)CCC=C(C)C`, the Potency entry was “inactive”.

Take `C=C(C)C1CC=C(C)C(O)C1` (stereo not given): the “activity, negative = inhibition” value was 15.6%.

Turning to `CCO[Si](CCCN)(OCC)OCC`, the Potency entry was “inactive”.

For the compound `CC12CCC(CC1=O)C2(C)C` (stereo not given), the Potency entry is “inactive”.

On to `CN(C)C=O`, for which the Potency entry was “inactive”.

With `Clc1cc(Cl)c(Cl)cc1Cl`, the Potency result is “inactive”.

As for `c1ccc2scnc2c1`, the “activity, negative = inhibition” value is 17.3%.

As for `Cc1ccc(N)c([N+](=O)[O-])c1`, the Potency result is “inactive”.

As for `Cc1cccc([N+](=O)[O-])c1C`, the Potency result was “inactive”.
